Mdm2-MdmX inh – human Mdm2/MdmX binding inhibition | actives 3% (n = 330,000) | O15151+Q00987 | AID 485346 | inhibition, % at 8 µM | SaOS-2 split-luciferase Mdm2/MdmX complementation, luminescence;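 active = inhibition of at least 50% at 8 µM in the primary screen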
Calb FLC – C. albicans growth modulation with fluconazole; C. albicans CaCi-2 (fluconazole-resistant clinical isolate) + fluconazole, Alamar Blue growth, 48 h; growth inhibition, % (no concentration beside the values); actives 0.57% (n = 300,000);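 active = growth inhibition above about 58% in most replicates, limit read from the data, passing the limit was not always enough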;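 also: all wells also contain fluconazole at 8 µg/ml as a sub-toxic cotreatment; 0% = median of DMSO wells and 100% = median of geldanamycin control wells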
CSC inhib – cancer stem cell inhibition; cancer stem cell-like cells viability, luminescence; inhibition, % at 7.5 µM; AID 2717; actives 1.1% (n = 300,000); in the data active = inhibition above about 75%; tested in HMLE shEcad cells
PP5 inh – blocks human protein phosphatase 5 activity. purified PP5c, OMFP substrate fluorescence. inhibition, % at 6.7 µM. actives 0.18% (n = 320,000);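 active = inhibition above the campaign's mean inhibition across all tested compounds plus 3 SD, cut at about 9.5% in these data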;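 also: 0% = DMSO only and 100% = 100 µM cantharidin control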
PP1 counter – blocks human PP1-alpha phosphatase, a PP5 counter-screen. P62136. purified PP1alpha, OMFP fluorescence. inhibition, % at 6.7 µM. actives 0.9% (n = 320,000);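 active = inhibition above the mean inhibition of all tested compounds plus 3 SD, computed separately for each screening campaign, cut at about 15% in these data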
Beta apoptosis – beta cell apoptosis inhibition | protection from apoptosis, % (concentration not given with the values) | INS-1E cytokine-induced death, ATP luminescence, 48 h; percent of positive-control rescue, neutral wells zero | AID 435005 | actives 0.8% (n = 300,000);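 active = Every replicate reaches about 75%, or at least half do and their mean reaches it too, limit read from the data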;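 also: 0% = cytokine-treated negative control wells and 100% = positive control rescue; higher means more ATP so stronger rescue from cytokine killing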
Mdm2 MdmX conf – human Mdm2/MdmX binding inhibition, confirmed | shares compounds with Mdm2-MdmX inh | actives 55% (n = 10,000) | luminescent assay | inhibition, % at 8 µM | AID 489028; in the data active = inhibition above about 40%
Full FLuc ctr – full-length luciferase inhibition in Mdm2/MdmX counter-screen; actives 77% (n = 6,200); shares compounds with Mdm2-MdmX inh; SaOS-2 full-length luciferase counterscreen, luminescence; inhibition, % at 8 µM;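 active = mean inhibition at 8 µM reaching about 37%, which flags the compound as non-specific, limit read from the data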;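 also: p53-null SaOS-2 cells with luciferase driven by a doxycycline-inducible promoter; compound on cells about two nights before reading with doxycycline added after day one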
An asterisk follows results filed as active; ? = inconclusive; . = not tested or not shown. Compounds with a hit are over-represented: about 4.9% of the library has one in this group of screens.

SMILES	Mdm2-MdmX inh	Calb FLC	CSC inhib	PP5 inh	PP1 counter	Beta apoptosis	Mdm2 MdmX conf	Full FLuc ctr
O=S(Cc1ccc(Br)cc1)Cc1nnc(SCc2c(F)cccc2Cl)n1-c1ccccc1 (stereo not drawn)	26	20	3	4	4	35	.	.
C=CCC[C@@H](Cc1ccc(F)cc1)C(=O)OC[C@@H](NC(=O)[C@@H](CC=C)CC(=O)N[C@H](CO)Cc1ccccc1)C(C)(C)C	36	.	-4	.	.	3	.	.
CC1CN(S(=O)(=O)c2ccc(C(=O)Nc3nc(-c4cc5ccccc5o4)cs3)cc2)CC(C)O1 (stereo not drawn)	76*	-11	29	-1	-2	55	20	.
COc1cc(C2Nc3ccccc3NC3=C2C(=O)CC(C)(C)C3)cc(OC)c1OC(C)=O (stereo not drawn)	-29	4	-16	0	-4	-7	.	.
Cc1cc2ncn(-c3ncccc3[N+](=O)[O-])c2cc1C	5	3	-27	3	-1	-10	.	.
O=C(CSc1ccccn1)Nc1ccc2c(c1)C(=O)c1ccccc1C2=O	.	41	24	2	4	11	.	.
COc1ccc(C(=O)Nc2ccncc2)cc1S(=O)(=O)N1CCOCC1	-9	.	-12	3	-4	-3	.	.
CCc1nnc(NC(=O)CSc2nnc(-c3ccccc3O)n2-c2ccc(C)cc2C)s1	63*	-3	34	5	6	5	53*	61*
CCCCn1c(=N)n(CCOc2ccc(C)cc2)c2ccccc21	63*	-15	12	2	1	25	38	63*
CN1CCN(NC(=O)NC2CCCCC2)CC1	17	-7	-14	0	3	-4	.	.
Nc1ncn(C2O[C@H](CO)[C@@H](O)[C@H]2O)c(=O)n1 (stereo partly drawn)	54*	.	54	0	-3	5	64*	57*
O=C(N/N=C(\Cc1ncc[nH]1)c1ccccc1)c1ccccc1	76*	?	20	-1	-7	46	53*	25
COc1ccc(CNC2CCSc3ccccc32)cc1OC (stereo not drawn)	30	3	-5	1	1	-4	.	.
COc1ccc(C2CC(c3cccc(Br)c3)=NN2c2ccc(S(N)(=O)=O)cc2)cc1 (stereo not drawn)	57*	.	.	.	.	.	-21	.
CCCCCCSc1ccc(-c2nc3ccc(C)cn3c2NC2CCCCC2)cc1	4	11	40	2	4	10	.	.
N/C(Cc1ccc([N+](=O)[O-])cc1)=N\OC(=O)c1cccc(Br)c1	61*	?	-5	1	-2	-6	7	.
CCCN(CCC)S(=O)(=O)c1ccc(C(=O)Nc2nnc(-c3cc(OC)cc(OC)c3)o2)cc1	51*	0	57	-2	-3	.	1	.
O=C(CSc1nnc(CNC(=O)c2ccco2)o1)Nc1nc2ccccc2s1	-4	-3	1	0	-7	3	.	.
CC(=O)Oc1ccc(C(=O)Nc2cccc(C(=O)Nc3ccccc3C(=O)O)c2)cc1	10	2	-2	.	.	-2	.	.
Cc1cc(C)c2cc(C#N)c(N3CCCC3)nc2c1	21	.	8	-1	7	-1	.	.
O=C(/C=C/c1ccc([N+](=O)[O-])cc1)OCC(=O)N1c2ccccc2Sc2ccccc21	0	16	11	1	0	1	.	.
O=C(NNC1=C(C(=O)C(F)(F)F)CCC1)c1ccccc1O	50	?	.	2	-1	16	39	.
COC(CN(C(=O)CCl)C(C(=O)NC1CCCCC1)c1ccccc1C)OC (stereo not drawn)	83*	4	-17	0	1	5	62*	44*

Screening data as filed in PubChem BioAssay.
